Experimental data reported in PubChem BioAssay AID1209 (Sanford-Burnham Center for Chemical Genomics, 2008).
The whole screen tested about 190,000 compounds, of which about 810 (0.43%) were called active. No stated cut-off is given here; in the data, active means inhibition above about 50%; inactive means the rest. What follows is part of a selection rich in actives, with near analogues and random picks from the rest.

The compounds below were run against Mannose-6-phosphate isomerase (Homo sapiens) (UniProt P34949) (assay: inhibitors of human PMI, primary screen, biochemical, fluorescence intensity, coupled assay (AID 1209;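 further: plate controls were DMSO vehicle for no effect and wells lacking substrate for full effect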)). Details: purified PMI enzyme, at 20 µM, active compounds read high.
Mannose-6-phosphate isomerase (Homo sapiens), sequence (P34949 whole entry, looked up): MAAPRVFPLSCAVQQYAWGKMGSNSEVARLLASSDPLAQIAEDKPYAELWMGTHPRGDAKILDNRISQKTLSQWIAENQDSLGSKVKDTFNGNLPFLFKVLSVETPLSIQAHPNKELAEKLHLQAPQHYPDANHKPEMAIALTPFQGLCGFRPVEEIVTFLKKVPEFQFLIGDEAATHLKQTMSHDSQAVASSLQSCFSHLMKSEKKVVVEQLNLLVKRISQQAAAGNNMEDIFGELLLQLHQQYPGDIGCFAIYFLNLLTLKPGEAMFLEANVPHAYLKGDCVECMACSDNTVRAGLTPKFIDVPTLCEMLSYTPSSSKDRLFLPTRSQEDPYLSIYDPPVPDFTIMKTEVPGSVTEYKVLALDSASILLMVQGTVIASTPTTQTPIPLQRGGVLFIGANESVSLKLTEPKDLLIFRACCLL

inhibition, inactive:
Cc1nc(NC(=O)c2ccccc2)sc1-c1csc(Nc2cccc(Cl)c2)n1 0.6%
O=C(NCc1ccco1)c1cccc(Nc2nc3ccc(Br)cc3[nH]2)c1 22%
CN1CCc2c(C#N)c(N3CCCCC3)nc(NCc3ccccc3)c2C1 26.6%
CCSc1nnc(NC(=O)c2ccc(S(=O)(=O)N(C)C)cc2)s1 -9.1%
Cc1cc(NCCCN2CCOCC2)n2nc(C)c(-c3ccccc3)c2n1 -1.9%
COc1cc(OC)cc(C(=O)NNC(=O)Cc2ccc(OC)c(S(=O)(=O)N3CCOCC3)c2)c1 2.7%
COc1ccccc1Sc1ccccc1/C=N/NC(N)=O 2.1%
CCOc1cc(C2C(C(=O)O)c3cc(OCC)c(OCC)cc3C(=O)N2C)ccc1O (stereo not given) 6%
Cc1nc(-c2ccc(O)c(O)c2)cs1 47%
Cc1ccc(N2CCN(CC(O)COc3ccc([N+](=O)[O-])cc3)CC2)cc1 (stereo not given) -2%
O=C(c1ccc(Cl)cc1)c1ccc(CN2C(=O)c3ccccc3C2=O)o1 6.4%
CCC(c1c(C)n(C)n(-c2ccccc2)c1=O)c1c(C)n(C)n(-c2ccccc2)c1=O -4.4%
CCCCCCc1nc2c(=O)[nH]c3ccccc3c2o1 6.6%
Cc1ccc(C2NC(=O)NC3=C2CCc2ccccc23)cc1 (stereo not given) 10.5%
COc1ccc(N=C2C(=O)Nc3ccccc32)cc1 12.5%
O=C1CCCC/C1=C/Nc1ccc2c(c1)OCO2 -14.5%
COc1ccc(Cn2c(C)c(C)c(C#N)c2NC(=O)Nc2cccc(C)c2)cc1 -1.9%
CC(C)CN(CC(C)C)S(=O)(=O)N1CCC(C(=O)NCc2ccc(F)cc2)CC1 2.6%
Cc1ccc(S(=O)(=O)NC(N)=NCCc2ccc(Cl)cc2)cc1C 15.4%
CC1=NN(c2ccc(S(=O)(=O)O)cc2C)C(=O)C1 -63.6%
Cc1sc(NC(=O)CSc2nnnn2C)c(C#N)c1C 4.7%
COc1ccc(CC(=O)NCc2ccc3c(c2)cc(C)n3C)cc1OC 6.1%
CCN=c1scc(C)n1/N=C/c1cc(Br)c(O)c(Br)c1 -24.9%
Cc1cc(C)n(C(=O)c2c([N+](=O)[O-])c(C)nn2C)n1 1.5%
CN(CCO)C1=CC(=O)CC(C)(C)C1 -12.5%
O=C(O)CCCC(=O)Nc1cc([N+](=O)[O-])ccc1O 9.3%
c1ccc(-c2ccccc2-n2cnnn2)cc1 -7.6%
Cc1nn(C)c(C)c1N1C(=O)c2cccc3c(Br)ccc(c23)C1=O -0.5%
COc1c(C(O)CC(C)C)ccc2c1C(=O)OCc1cc(C)cc(O)c1O2 (stereo not given) 23.7%
Cc1c(Cl)c(C(=O)NC2CCCC2)nn1C -11.9%
O=C1c2ccccc2C(=O)c2c1oc(C(F)(F)F)c2C(=O)c1ccccc1 -31.5%
CCN1C(=O)c2cccc3c(NC(=O)C(C)(C)C)ccc1c23 13.8%
CC(=O)N(Cc1ccc(Br)cc1)c1cccc(C)c1C 5.3%
Cc1nc2ccc(NC(=O)N(C(C)C)C(C)C)cc2s1 3%
c1ccc(CCc2nn3c(Cc4ccccc4)nnc3s2)cc1 38.2%
Cc1ccsc1/C=C/C(=O)O -2.7%
C[C@H]1CN=C2N(CCNC(=O)CCC3CCCCC3)[C@H](Cc3ccc(O)cc3)CN21 2.5%
COc1ccc(-c2noc(CN(C(=O)C(C)(C)C)C(C)C)n2)cc1 15.9%
O=C(O)C1Sc2[nH]c(=O)sc2C2c3ccc(O)cc3OC(=O)C12 (stereo not given) 24.3%
COc1ccc(C2CC(C(F)(F)F)n3nc(C(=O)NCCCn4ccnc4)cc3N2)cc1OC (stereo not given) 41.3%
Nc1c2c(nc3ccc(Br)cc13)N(c1ccccc1)CC2 17%
Cc1ccc(OC(=O)C(F)(F)F)c2c1NCCC2 16.6%
COc1ccc(CNC(=O)CCCNS(=O)(=O)c2cccc3nonc23)cc1 13%
Nc1ccc(N(CCO)CCO)cc1 4.7%
COc1ccc(C(=O)COC(=O)c2cccnc2Cl)c(OC)c1 0.1%
Oc1c(C(c2cccs2)N2CCN(c3ccccc3)CC2)sc2ncnn12 (stereo not given) -6.2%
O=C(Nc1nc(-c2cccs2)cs1)c1cc2ccccc2oc1=O -3.3%
COc1ccc2cc(CN(CC3CCCO3)C(=O)Nc3ccccc3OC)c(=O)[nH]c2c1 (stereo not given) 3.2%
COCc1[nH]nc2c1C(c1ccc(OC)cc1)C(C#N)=C(N)O2 (stereo not given) 21.3%
COc1cc(O)c(C(C)=O)cc1OC -15.9%
O=C(CSC(=S)N1CCCC1)c1cc(Br)cc(Br)c1O 33.3%
Cc1ccc(CNC(=O)c2cncc(Br)c2)cc1 10.4%
COc1ccc(/C=N/Nc2cc(OC)ncn2)cc1 14.3%
Cc1cc2nn(-c3cccc4ccccc34)nc2cc1NC(=O)c1cccs1 12.3%
COCc1cc(C)nc(N2CCNCC2)c1C#N -0.4%
CCCC1=C(C(=O)OCC)C(/C=C/c2ccccc2)n2ncnc2N1 (stereo not given) 2.4%
COC(=O)c1ccc(-n2c(C)cc(C(=O)COC(=O)CC3Sc4ccccc4NC3=O)c2C)cc1 (stereo not given) 3.1%
CCOC(=O)C1CCN(Cc2c(O)ccc3ccccc23)CC1 28.5%
O=C(N/N=C/c1ccncc1)c1nc(-c2ccccc2)n2c1CCCCC2 5.7%
O=C1NC2=C(CCc3ccccc32)C(c2ccccc2)N1 (stereo not given) -24.4%
COC(=O)c1ccc2c(=O)n(-c3ccccc3F)c(=S)[nH]c2c1 -15.3%
Cc1cc(=O)n2[nH]c(-c3ccc(F)cc3)nc2n1 7.6%
Brc1ccccc1-c1nnc2sc(-c3ccc4c(c3)OCCO4)nn12 22.5%
COC(=O)Cc1c(C(=O)OC)nnn1-c1ccc(OC(F)(F)F)cc1 -7.2%
O=C(CSc1ncnc2ccccc12)c1ccc2c(c1)OCCO2 9.1%
COC(=O)[C@@H](NC(=O)N(C1CCCCC1)C1CCCCC1)C(C)C -2.2%
O=C(c1nn2c(C(F)(F)F)cc(-c3cccs3)nc2c1Cl)N1CCCc2ccccc21 -11.4%
COC(=O)c1cccc(NC(=O)CCc2cc(OC)c(OC)c(OC)c2)c1 -5.4%
C/C(O)=c1/ccc2cccc3nc(C)nc1c23 42.6%
Cc1ccc(NC(=O)N(CCCN2CCOCC2)Cc2cccnc2)cc1C -1.1%
COc1ccc(-n2nc(C(=O)NCC(=O)NCc3ccco3)c3ccccc3c2=O)cc1 0.1%
Nc1ccc2nc[nH]c2c1 -17.5%
Cc1nn(Cc2ccc(F)cc2)c(C)c1NC(=O)c1cc2ncc(Br)cn2n1 6.4%
Cc1sc2ccc3sccc3c2[n+]1C -21.2%
Cn1c(SCC(=O)N2CCc3ccccc32)nnc1-c1ccc(S(=O)(=O)N2CCCC2)cc1 18.8%
Cc1ccc(NC(=O)c2ccc(N/N=C/c3cccc(O)c3)c([N+](=O)[O-])c2)cc1 5.1%
CCCCCCCCc1nnc(NC(=O)c2ccco2)s1 2.7%
O=C(Nc1nc2ccccc2[nH]1)C1CCCC1 4.1%
Cc1ccc(Nc2cc(-n3nc(C)cc3C)ncn2)c(C)c1 -0.1%
O=C(N/N=C/C(c1ccccc1)c1ccccc1)c1ccccc1F -8.5%
COC(=O)c1sc2nc3c(cc2c1N)CCCC3 14.2%
CCC(=O)c1c[nH]c(C(=O)NCCCn2ccnc2)c1 10.2%
CCOC(=O)c1sc(=S)n(-c2ccccc2)c1N -2.1%

inhibition, active:
O=C(O)/C=C/c1ccc(O)c(O)c1 56.4%
OCc1ccccc1N=c1ssnc1Cl 78.3%
COc1cccc(C(c2sc3nc(C)nn3c2O)N2CCc3ccccc3C2)c1 (stereo not given) 65.3%
CC1(C)CNc2cc(N)ccc2S1 82.8%
CCOc1ccccc1NC(=O)C1CCN(S(=O)(=O)c2c(C)nn(C)c2C)CC1 112%
COc1ccc(NC(=S)Nn2cnnc2)cc1OC 61.2%
CCOC(=O)c1sc(=S)n2c1[nH]c(=O)c1ccc(C(=O)OC)cc12 68.6%
CN1C(=O)/C(=C\C=C2/CCCN2C)N(C)C1=S 53.2%
CCOC(=O)c1cnc2c(ccc3ccccc32)c1NCCO 103%
O=C(OCC1O[C@@H](OC(=O)c2cc(O)c(O)c(O)c2)[C@@H](OC(=O)c2cc(O)c(O)c(O)c2)[C@@H](OC(=O)c2cc(O)c(O)c(O)c2)[C@@H]1OC(=O)c1cc(O)c(O)c(O)c1)c1cc(O)c(O)c(O)c1 (stereo not given in full) 57.2%
CCOC(=O)NC(=O)/C(C#N)=C\c1ccccc1 52.6%
O=[N+]([O-])c1cc(Cl)c(O)c2ncccc12 51.7%
O=c1ccc2cc3c([nH]c4ccc(Br)cc43)oc-2c1O 70.2%
COc1ccc(Nc2nc3[nH]c(=O)cc(O)c3s2)cc1 50.2%
CCC(Sc1nc2ncnc(N)c2[nH]1)C(=O)O (stereo not given) 64.8%
COC(=O)c1ccc(C2C(Oc3ccc(OC)cc3)C(=O)N2CCc2ccc(OC)c(OC)c2)cc1 (stereo not given) 52%
O=C1NC(=O)/C(=C\c2ccc(O)cc2O)S1 53.5%
O=S(=O)(Nc1ccc(Cl)cc1)c1ccc(N2CCOCC2)c(NC(=S)NC2CC2)c1 61.3%
CCOc1ccc(/C=N/n2cnnc2)cc1 84.4%
O=C(Cn1nc(C(F)F)cc1C(F)F)N/N=C/c1ccc2c(c1)OCO2 92.9%
Cc1ccc(C)c(NC(=S)Nc2cccc3cnccc23)c1 50.3%
O=[N+]([O-])c1c(NCCO)cc(N2CCC3(CC2)OCCO3)c2nonc12 60.3%
